Bioassay records as filed in PubChem.
T cruzi growth-1: blocks T. cruzi growth in NIH3T3 culture; T. cruzi beta-gal in NIH3T3, GalScreen luminescence, 90 h; inhibition, % at 8.34 µM; 77,000 tested, 5.9% active;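 active means mean inhibition above about 93%, with at least 55% of replicates each passing it, limit read from the data, passing the limit was not always enough; inconclusive means only one of those two conditions holds; inactive means neither condition holds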
C diff HTS: blocks growth of Clostridium difficile; 86,000 tested, 0.25% active; growth activity, negative = inhibition, % at 16 µg/mL (by protocol); Clostridium difficile clinical isolate growth, OD600, 24 h; hits give low values;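 active means mean growth activity at or below -80% and every replicate also at or below -80%; inconclusive means mean at or below -80% but some replicate above -80%; inactive means mean growth activity above -80%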;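 further: 0% = DMSO wells and -100% = levofloxacin 16 µg/mL wells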
T cruzi growth-2: blocks T. cruzi growth in NIH3T3 host cells | inhibition, % at 8.35 µM | shares compounds with T cruzi growth-1 | AID 651739 | T. cruzi beta-gal in NIH3T3, GalScreen luminescence, 90 h | 5,600 tested, 72% active;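 active means mean replicate inhibition above about 95% and at least 55% of replicates individually reaching it, limit read from the data; inconclusive means only one of the two criteria is met; inactive means neither criterion is met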
T cruzi growth-3: inhibitors of T. cruzi proliferation | shares compounds with T cruzi growth-1 | T. cruzi beta-gal in NIH3T3, GalScreen luminescence, 90 h | inhibition, % at 2.09 µM | AID 651740 | 5,600 tested, 21% active;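 active means mean inhibition above about 95%, with at least 55% of replicates also reaching it, limit read from the data; inconclusive means meets just one of the two conditions; inactive means meets neither condition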;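 further: plate controls were neutral control median for no effect and positive control median for full effect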
NIH3T3 tox: kills mouse NIH/3T3 fibroblasts; shares compounds with T cruzi growth-1; cytotoxicity (signal decrease), % at 8.35 µM; AID 651742; 5,600 tested, 14% active; NIH/3T3 viability, CellTiter-Glo ATP luminescence, 90 h;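 active means mean signal decrease across replicates above about 35% based on untreated-well scatter, with enough replicates individually passing, limit read from the data; inconclusive means no rule stated though some were filed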;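 further: 0% = median of neutral control wells and 100% = median of positive control wells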
3T3 cytotox 2: kills mouse NIH/3T3 fibroblasts; inhibition, % at 24.9 µM; NIH/3T3 viability, CellTiter-Glo ATP luminescence, 90 h; 5,600 tested, 56% active; shares compounds with T cruzi growth-1;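 active means mean loss of cell viability signal at or above a set limit, and enough replicates individually reaching it; inconclusive means meets only the mean limit or only the replicate share; inactive means meets neither condition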;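 further: 0% = median of neutral control wells and 100% = median of positive control wells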
Active calls of the source: *; ? = inconclusive; nt = no result shown. This is one part of a sample in which hits are shown more often than they occur.

SMILES | T cruzi growth-1 | C diff HTS | T cruzi growth-2 | T cruzi growth-3 | NIH3T3 tox | 3T3 cytotox 2
COCC(=O)Nc1ccc2c(c1)[C@H]1C[C@H](CC(=O)NCc3ccc(OC)cc3)O[C@H](CO)[C@H]1O2 | -7.0 | -1.9 | nt | nt | nt | nt
C[C@@H]1CN([C@@H](C)CO)C(=O)Cc2cc(NC(=O)CCN3CCOCC3)ccc2O[C@@H]1CN(C)Cc1ccc(C(F)(F)F)cc1 | 12.2 | -16.9 | nt | nt | nt | nt
Cc1cc(C(=O)Nc2cccc3c2O[C@@H](CN(C)Cc2ccc(C(=O)O)cc2)[C@@H](C)CN([C@H](C)CO)C3=O)n(C)n1 | nt | -1.5 | nt | nt | nt | nt
C[C@@H]1CN([C@H](C)CO)C(=O)c2cc(NC(=O)Nc3cccc4ccccc34)ccc2O[C@H]1CN(C)Cc1ccc(C(F)(F)F)cc1 | 106.2* | -4.9 | 104.8* | 59.0 | 20.5 | ?
O=C(C[C@@H]1C=C[C@H](NC(=O)Nc2ccccc2F)[C@H](CO)O1)NCc1ccc(-c2ccccc2)cc1 | -55.4 | nt | nt | nt | nt | nt
O=C(Nc1ccc2c(c1)[C@@H]1C[C@@H](CC(=O)N3CCc4ccccc4C3)O[C@H](CO)[C@@H]1O2)C1CCC1 | 22.3 | -0.7 | nt | nt | nt | nt
COc1ccc(NC(=O)Nc2ccc3c(c2)C(=O)N([C@@H](C)CO)C[C@H](C)[C@@H](CN(C)C(=O)Cc2ccccc2)OCCCC[C@H](C)O3)cc1 | 81.5 | 4.1 | nt | nt | nt | nt
CC(C)CC#Cc1ccc2c(c1)O[C@H](CN(C)Cc1ccc(F)cc1)[C@@H](C)CN([C@@H](C)CO)S2(=O)=O | 100.9 | 18.8 | nt | nt | nt | nt
O=C(c1ccc(F)cc1)N1CCCCN2[C@H](CO)[C@H](c3ccc(-c4ccc(F)cc4)cc3)[C@H]2C1 | 107.1* | 33.0 | 103.2* | 80.8 | 31.2 | 105.5*
C[C@H]1CN([C@@H](C)CO)S(=O)(=O)c2ccc(/C=C/c3ccccc3)cc2O[C@@H]1CN(C)Cc1cccnc1 | 101.7 | 2.1 | nt | nt | nt | nt
C[C@H]1CN([C@@H](C)CO)C(=O)CCCn2nncc2CO[C@@H]1CN(C)Cc1ccc(C(=O)Nc2ccccc2N)cc1 | 102.7* | -7.2 | 110.9* | 64.0 | 23.9 | 12.0
Cc1ccc(S(=O)(=O)N[C@H]2CC[C@@H](CCNC(=O)Cc3ccccn3)O[C@H]2CO)cc1 | 79.0 | 5.3 | nt | nt | nt | nt
C[C@@H]1CCCCO[C@H](CN(C)Cc2ccncc2)[C@@H](C)CN([C@@H](C)CO)C(=O)c2cc(NS(=O)(=O)c3cn(C)cn3)ccc2O1 | -21.0 | -7.0 | nt | nt | nt | nt
CCCNC(=O)N1[C@H](C#N)[C@H](c2ccc(-c3ccccc3F)cc2)[C@@H]1CO | 91.3 | 17.9 | nt | nt | nt | nt
Cc1ccccc1S(=O)(=O)N1C[C@H](O)COC[C@@H]2O[C@@H](CC(=O)N3CCOCC3)CC[C@H]21 | -6.9 | nt | nt | nt | nt | nt
Cc1noc(C)c1S(=O)(=O)Nc1ccc2c(c1)C(=O)N([C@@H](C)CO)C[C@H](C)[C@H](CN(C)Cc1ccc(C(F)(F)F)cc1)OCCCC[C@@H](C)O2 | 100.8* | -4.8 | 104.2* | 85.6 | -4.2 | 3.2
OC[C@H]1[C@H](c2ccc(-c3ccccc3F)cc2)[C@@H]2CN(Cc3cccnc3)CCCCN12 | 32.7 | 3.1 | nt | nt | nt | nt
COc1ccc(NC(=O)N2CCCCN3[C@H](C2)[C@@H](c2ccc(-c4ccccc4F)cc2)[C@@H]3CO)cc1 | 57.9 | 27.8 | nt | nt | nt | nt
CO[C@H]1CN(C)C(=O)c2cc(NS(=O)(=O)c3ccccc3Cl)ccc2OC[C@@H](C)NC[C@@H]1C | 8.9 | nt | nt | nt | nt | nt
CC(C)NC(=O)Nc1cccc2c1O[C@@H](CN(C)C(=O)Nc1cccc3ccccc13)[C@@H](C)CN([C@H](C)CO)C2=O | 32.1 | -0.7 | nt | nt | nt | nt
COc1ccc(NC(=O)N(C)C[C@@H]2OCCCC[C@H](C)Oc3ccc(NC(=O)Nc4ccc(C(F)(F)F)cc4)cc3C(=O)N([C@@H](C)CO)C[C@H]2C)cc1 | 97.3* | 10.7 | 110.8* | ? | -20.8 | ?
COc1ccc(NC(=O)Nc2ccc3c(c2)C(=O)N([C@H](C)CO)C[C@H](C)[C@@H](CN(C)S(=O)(=O)c2ccc(Cl)cc2)OCCCC[C@H](C)O3)cc1 | 115.4* | 2.7 | 104.3* | 85.5 | -5.2 | 1.8
C[C@@H]1CCCCO[C@H](CN(C)C(=O)C2CCCCC2)[C@@H](C)CN([C@H](C)CO)C(=O)c2cc(NC(=O)Nc3ccc(C(F)(F)F)cc3)ccc2O1 | 120.4* | 13.6 | 105.3* | 86.9 | 9.6 | ?
CC=Cc1ccc2n(c1=O)C[C@@H]1[C@@H](CO)[C@H](C(=O)NCc3ccccc3)N(CC)[C@H]21 (mixture of isomers) | nt | 2.8 | nt | nt | nt | nt
CCCC(=O)Nc1ccc2c(c1)C(=O)N(C)C[C@H](OC)[C@H](C)CN(Cc1ccccc1F)[C@@H](C)CO2 | 63.0 | -2.3 | nt | nt | nt | nt
SMILES | T cruzi growth-1 | C diff HTS | T cruzi growth-2 | T cruzi growth-3 | NIH3T3 tox | 3T3 cytotox 2
C/C=C/c1ccc2c(c1)O[C@@H](CN(C)C(=O)Nc1ccc(C(F)(F)F)cc1)[C@H](C)CN([C@@H](C)CO)S2(=O)=O | 108.3* | 11.5 | 97.4* | ? | 26.0 | 102.1*
C/C=C/c1ccc([C@@H]2[C@@H](C#N)N(c3ncc(CC)s3)[C@@H]2CO)cc1 | ? | 5.7 | 100.8* | 107.0* | 19.4 | 38.0*
COc1ccc(S(=O)(=O)N2C[C@@H](O)COC[C@H]3O[C@@H](CC(=O)NCc4ccc(Cl)c(Cl)c4)CC[C@@H]32)cc1 | 118.0* | -2.4 | 107.0* | 24.8 | 7.7 | 25.8
C[C@@H]1CN([C@@H](C)CO)C(=O)Cc2cc(NC(=O)c3ccncc3)ccc2O[C@H]1CN(C)S(=O)(=O)c1cn(C)cn1 | 25.4 | 6.1 | nt | nt | nt | nt
C[C@@H]1CCCCO[C@H](CN(C)C(=O)Nc2ccc(C(F)(F)F)cc2)[C@H](C)CN([C@H](C)CO)C(=O)c2cc(NC(=O)CCC(F)(F)F)ccc2O1 | 106.8* | 2.9 | 106.1* | 105.2* | -11.3 | 19.2
CC(C)NC(=O)N1[C@H](CO)[C@@H](c2ccc(C#CC3CCCC3)cc2)[C@@H]1C#N | 98.5* | 0.9 | 102.8* | 37.2 | -7.0 | 10.8
C[C@@H]1CN([C@@H](C)CO)C(=O)c2cccc(NS(=O)(=O)c3ccccc3)c2O[C@H]1CN(C)Cc1ccccc1 | 40.8 | 0.5 | nt | nt | nt | nt
CCCc1cn([C@H]2C[C@@H]3O[C@H](CO)CC[C@@H]3O[C@@H]2CCc2ccc(C#CCc3ccccc3)cc2)nn1 | nt | 9.0 | nt | nt | nt | nt
O=C(C[C@@H]1C[C@H]2c3cc(NS(=O)(=O)c4ccc(F)cc4)ccc3O[C@H]2[C@@H](CO)O1)NC1CCCC1 | -16.4 | nt | nt | nt | nt | nt
COc1ccc(NC(=O)Nc2ccc3c(c2)C(=O)N([C@@H](C)CO)C[C@H](C)[C@H](CN(C)S(=O)(=O)c2ccccc2)O3)cc1 | -62.4 | -4.9 | nt | nt | nt | nt
CO[C@H]1CN(C)C(=O)c2cc(NC(=O)C3CCC3)ccc2OC[C@H](C)N(Cc2cccnc2)C[C@@H]1C | 87.2 | nt | nt | nt | nt | nt
CO[C@H](CN(C)S(=O)(=O)c1ccc(F)cc1)[C@H](C)CN(C(=O)Nc1ccccc1F)[C@H](C)CO | 52.7 | nt | nt | nt | nt | nt
COc1ccc(CN(C)C[C@H]2Oc3ccc(NS(=O)(=O)c4ccc(F)cc4)cc3C(=O)N([C@@H](C)CO)C[C@H]2C)cc1 | -48.9 | -4.1 | nt | nt | nt | nt
C[C@@H]1CCCCO[C@H](CN(C)S(=O)(=O)c2ccc(Cl)cc2)[C@H](C)CN([C@H](C)CO)C(=O)c2cc(NC(=O)Cc3ccccc3)ccc2O1 | 117.0* | 5.0 | 109.7* | 105.2* | -9.2 | -7.8
C[C@H]1CN([C@@H](C)CO)S(=O)(=O)c2ccc(C#CCN(C)C)cc2O[C@H]1CN(C)Cc1ccccn1 | 91.8* | -5.5 | ? | 52.2 | 6.0 | ?
